Screening results: PubChem BioAssay, National Center for Advancing Translational Sciences (NCATS)
HT1080 IDH1KD tx: HT-1080 IDH1 knockdown cell toxicity (counter line); HT-1080 IDH1 knockdown viability, ATP luminescence, 48 h; Potency, µM (series often up to 46.1 µM), for the others: at the highest dose activity, negative = toxicity, usual class: cytotoxic; 360,000 tested, 2% active; AID 686971;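 further: potency means the concentration at half of the fitted maximal effect; 0% = DMSO wells and -100% = cell-free medium wells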
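Using the IDH1-knockdown HT-1080 line run in the same batch and compound series as the NT line, viability after 48 h at 37 °C was determined by CellTiter-Glo luminescence and expressed as % activity.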
DT40 TDP1 no CPT: qHTS for Inhibitors of human tyrosyl-DNA phosphodiesterase 1 (TDP1): qHTS in cells in absence of CPT | Potency, µM (titrated, usually from 46.2 µM), for the others: at the highest dose activity change, negative = growth inhibition, usual class: inhibitors | DT40 Tdp1-/- hTDP1 cells, no CPT, ATP luminescence, 48 h | 420,000 tested, 15% active | AID 686978, 2013; further: potency means the concentration at half of the fitted maximal effect; nearly all actives have a fitted effect of over 55% in size
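Camptothecin absent (DMSO only). Human TDP1-complemented DT40 knockout cells, 400 cells/well, 37 °C for minimum 48 hr; ATP measured via CellTiter-Glo, 30 min dark incubation, luminescence.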
HT1080NT lethal: kills 2HG-producing HT-1080-NT fibrosarcoma cells. HT-1080-NT fibrosarcoma viability, CellTiter-Glo ATP luminescence, 48 h. Potency, µM (highest dose often 46.1 µM), for the others: top-dose activity, negative = less viability, usual class: cytotoxic. 360,000 tested, 1.6% active. AID 686970;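 further: NT is the 2HG producing partner of a matched IDH1 knockdown line; potency means the concentration at half of the fitted maximal effect; 0% = DMSO-treated cells and -100% = media-only wells without cells; nearly all actives have a fitted effect of over 55% in size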
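Toxicity toward the 2HG-producing NT line was scored as %Activity, normalised to DMSO and no-cell wells, from CellTiter-Glo luminescence after 48 hours' treatment.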
DT40 TDP1 CPT: growth inhibition of DT40 Tdp1-/-;hTDP1 cells with camptothecin (screen for TDP1 inhibitors); AID 686979; 420,000 tested, 12% active; chicken DT40 Tdp1-/-;hTDP1 cells + 20 nM CPT, ATP luminescence, 48 h; Potency, µM (top dose mostly 46.2 µM), for inactives: at the top dose activity change, negative = growth inhibition, most hits filed as inhibitors; further: potency means the concentration at half of the fitted maximal effect; nearly all actives have a fitted effect of over 55% in size
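Chicken DT40 Tdp1-/- cells stably complemented with human TDP1 were seeded at 400 cells/well in medium containing 20 nM camptothecin, exposed to pin-transferred compounds, and grown at 37 °C for at least 48 hr. Viability was read as ATP luminescence.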
IL1B secr inh: blocks inflammasome-driven IL-1 beta release. THP-1 LPS/ATP IL-1B secretion, AlphaLISA, 16 h; stronger effect = lower value. activity change, % at 57.5 µM. 360,000 tested, 4.7% active; in the data active means activity change below about -50%; inconclusive means mostly about -30% to -49%
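THP-1 cells pretreated 1 hr with compounds (up to 57.5 uM final), then stimulated with LPS (250 ng/mL final) plus ATP (1.25 mM final); secreted IL-1B measured by AlphaLISA after 16 hr, decreased signal indicating inhibition.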
Active calls of the source: *. A selection: hits, their analogues and other compounds. The true share with any hit is near 19%. Unless noted, the call rests on the fitted dose curve; in most records, active means well fitted curve in the direction sought with a large enough effect; inconclusive means small, poorly fitted or top-dose-only effect, or another doubt; inactive means no such curve, though single readings can be large; an effect the other way counts as inactive or inconclusive. Unless noted, on the % scale 0 is the no-effect control and ±100 the full control effect.

Results for CN(C)c1ccc(CNC(=O)C2CCN(c3nnc(-n4cccc4)s3)CC2)cc1 ?
DT40 TDP1 no CPT: inconclusive; DT40 TDP1 CPT: -24%

How did COc1cc(C(=O)Nc2ccc3c(c2)CCN3C(C)=O)cc(OC)c1OC do in these assays?
HT1080 IDH1KD tx: 2.6µM*; DT40 TDP1 no CPT: 2.1µM*; HT1080NT lethal: inconclusive; DT40 TDP1 CPT: inconclusive; IL1B secr inh: 0

How did COc1ccc(OC)c(NC(=O)CC2C(=O)NCCN2C(=O)Nc2cccc(Cl)c2)c1 (stereo not drawn) do in these assays?
HT1080 IDH1KD tx: inconclusive; DT40 TDP1 no CPT: -14%; HT1080NT lethal: inconclusive; DT40 TDP1 CPT: inconclusive; IL1B secr inh: -66*

How did CC(C)(C)c1ccc(S(=O)(=O)CC(O)CSc2nc3c(cc2C#N)CCCC3)cc1 (stereo not drawn) do in these assays?
HT1080 IDH1KD tx: -4%; DT40 TDP1 no CPT: -7%; HT1080NT lethal: 1%; DT40 TDP1 CPT: -17%; IL1B secr inh: 16

Results for COc1cc(C(=O)N/N=c2/sc3ccccc3n2C)cc(OC)c1OC ?
HT1080 IDH1KD tx: -5%; DT40 TDP1 no CPT: inconclusive; HT1080NT lethal: -17%; DT40 TDP1 CPT: -18%; IL1B secr inh: 7

Results for OC(CNCc1ccc(F)cc1)(c1ccc(F)cc1)c1ccc(F)cc1 ?
HT1080 IDH1KD tx: -23%; DT40 TDP1 no CPT: inconclusive; HT1080NT lethal: -27%; DT40 TDP1 CPT: 23µM*; IL1B secr inh: -55*

Results for O=C(Cc1ccccc1)c1c[nH]c(C(=O)NC2CCCC2)c1 ?
HT1080 IDH1KD tx: 14%; DT40 TDP1 no CPT: -13%; HT1080NT lethal: 20%; DT40 TDP1 CPT: -19%; IL1B secr inh: -19

Results for CC(C)(C)C(=O)Nc1ccc(C(=O)OC2CCCCC2)cc1 ?
HT1080 IDH1KD tx: inconclusive; DT40 TDP1 no CPT: 21µM*; HT1080NT lethal: 13µM*; DT40 TDP1 CPT: 26µM*; IL1B secr inh: -30

How did NS(=O)(=O)c1ccc(CCNc2nccn(-c3cccc(C(F)(F)F)c3)c2=O)cc1 do in these assays?
DT40 TDP1 no CPT: inconclusive; DT40 TDP1 CPT: -17%

What do the screens show for `CCCS(=O)(=O)NC(=O)C1(C)CCN(C(=O)c2ccc(F)c(C)c2)C1` (stereo not drawn)?
HT1080 IDH1KD tx: 3%; DT40 TDP1 no CPT: -4%; HT1080NT lethal: inconclusive; DT40 TDP1 CPT: -45%; IL1B secr inh: 0

Results for COc1cccc(/C=N/Nc2nc(-c3cccnc3)nc3ccccc23)c1 ?
HT1080 IDH1KD tx: 3%; DT40 TDP1 no CPT: 16µM*; HT1080NT lethal: -1%; DT40 TDP1 CPT: 16µM*; IL1B secr inh: 28

Results for COc1ccc(C=O)cc1COc1ccc(Cl)cc1[N+](=O)[O-] ?
HT1080 IDH1KD tx: inconclusive; DT40 TDP1 no CPT: 21µM*; HT1080NT lethal: -7%; DT40 TDP1 CPT: inconclusive; IL1B secr inh: 12

What do the screens show for `Cc1cc(C)c2c(n1)sc1c(=O)n(-c3cc(Cl)ccc3C)nnc12`?
DT40 TDP1 no CPT: inconclusive; DT40 TDP1 CPT: -22%

Results for Cc1cccc(Nc2ncnc3onc(-c4cccc(Cl)c4)c23)c1C ?
HT1080 IDH1KD tx: -7%; DT40 TDP1 no CPT: 18µM*; HT1080NT lethal: -12%; DT40 TDP1 CPT: 21µM*; IL1B secr inh: 17

How did Cc1cc(-c2ccc(NS(=O)(=O)c3ccccc3)c(C)c2)ccc1NS(=O)(=O)c1ccccc1 do in these assays?
HT1080 IDH1KD tx: -14%; DT40 TDP1 no CPT: 12µM*; HT1080NT lethal: -20%; DT40 TDP1 CPT: 13µM*; IL1B secr inh: 15

What do the screens show for `CC(O)(c1cccnc1)c1nc(-c2ccc(S(C)(=O)=O)cc2)cs1` (stereo not drawn)?
HT1080 IDH1KD tx: 22%; DT40 TDP1 no CPT: -3%; HT1080NT lethal: 18%; DT40 TDP1 CPT: -20%; IL1B secr inh: 34

What do the screens show for `COc1cccc(CNC(=O)c2ccc(F)c(S(=O)(=O)N3CCCCC3)c2)c1`?
HT1080 IDH1KD tx: -15%; DT40 TDP1 no CPT: inconclusive; HT1080NT lethal: 0%; DT40 TDP1 CPT: -15%; IL1B secr inh: 24
